This is one part of a sample in which hits are shown more often than they occur.
IL1B secr inh: inflammasome signaling inhibition, IL-1 beta readout; THP-1 LPS/ATP IL-1B secretion, AlphaLISA, 16 h; active compounds read low; activity change, % at 57.5 µM; hit rate 4.7% among 360,000; in the data active = activity change below about -50%; inconclusive = mostly about -30% to -49%
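THP-1 cells pretreated 1 hr with compounds (up to 57.5 uM final), then stimulated with LPS (250 ng/mL final) plus ATP (1.25 mM final); secreted IL-1B measured by AlphaLISA after 16 hr, decreased signal indicating inhibition.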
DT40 TDP1 CPT: DT40-hTDP1 cell growth loss with CPT | chicken DT40 Tdp1-/-;hTDP1 cells + 20 nM CPT, ATP luminescence, 48 h | Potency, µM (highest dose often 46.2 µM), hits mostly inhibitors | hit rate 12% among 420,000 | AID 686979; also: nearly all actives have a fitted effect of over 55% in size
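Chicken DT40 Tdp1-/- cells stably complemented with human TDP1 were seeded at 400 cells/well in medium containing 20 nM camptothecin, exposed to pin-transferred compounds, and grown at 37 °C for at least 48 hr. Viability was read as ATP luminescence.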
HT1080 IDH1KD tx: kills HT-1080 cells with IDH1 knockdown; HT-1080 IDH1 knockdown viability, ATP luminescence, 48 h; Potency, µM (top dose mostly 46.1 µM), usual class: cytotoxic; hit rate 2% among 360,000
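Viability of IDH1-knockdown HT-1080 fibrosarcoma cells was assessed by CellTiter-Glo after 48 h at 37 °C with titrated compound; concentration-effect curves were classified by fit quality and response size.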
HT1080-NT tox: kills 2HG-producing HT-1080-NT fibrosarcoma cells | HT-1080-NT fibrosarcoma viability, CellTiter-Glo ATP luminescence, 48 h | Potency, µM (top dose mostly 46.1 µM), hits mostly cytotoxic | hit rate 1.6% among 360,000 | AID 686970;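 also: NT is the 2HG producing partner of a matched IDH1 knockdown line; nearly all actives have a fitted effect of over 55% in size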
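750 cells/well, RPMI + 5% FBS; 2 h settle, compound pin-transfer, 48 h at 37 degrees C. CellTiter-Glo 10 min RT, luminescence. Normalized to DMSO and media-only wells.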
TDP1 cell noCPT: qHTS for Inhibitors of human tyrosyl-DNA phosphodiesterase 1 (TDP1): qHTS in cells in absence of CPT | DT40 Tdp1-/- hTDP1 cells, no CPT, ATP luminescence, 48 h | Potency, µM (highest dose often 46.2 µM), usual class: inhibitors | hit rate 15% among 420,000 | AID 686978, 2013; also: nearly all actives have a fitted effect of over 55% in size
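Readout: luminescence from CellTiter-Glo after 30 min in the dark at RT. Cells: DT40 Tdp1-/- with stable hTDP1, 400/well. Exposure: compounds alone, ≥48 hr, 37 °C.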
ALOX12 inh: ALOX12 (human) lipoxygenase inhibition | P18054 | Potency, µM (highest dose often 108 µM), hits mostly inhibitors | purified 12hLO, xylenol orange hydroperoxide absorbance | hit rate 1.1% among 580,000
Target sequence (P18054 whole entry, looked up): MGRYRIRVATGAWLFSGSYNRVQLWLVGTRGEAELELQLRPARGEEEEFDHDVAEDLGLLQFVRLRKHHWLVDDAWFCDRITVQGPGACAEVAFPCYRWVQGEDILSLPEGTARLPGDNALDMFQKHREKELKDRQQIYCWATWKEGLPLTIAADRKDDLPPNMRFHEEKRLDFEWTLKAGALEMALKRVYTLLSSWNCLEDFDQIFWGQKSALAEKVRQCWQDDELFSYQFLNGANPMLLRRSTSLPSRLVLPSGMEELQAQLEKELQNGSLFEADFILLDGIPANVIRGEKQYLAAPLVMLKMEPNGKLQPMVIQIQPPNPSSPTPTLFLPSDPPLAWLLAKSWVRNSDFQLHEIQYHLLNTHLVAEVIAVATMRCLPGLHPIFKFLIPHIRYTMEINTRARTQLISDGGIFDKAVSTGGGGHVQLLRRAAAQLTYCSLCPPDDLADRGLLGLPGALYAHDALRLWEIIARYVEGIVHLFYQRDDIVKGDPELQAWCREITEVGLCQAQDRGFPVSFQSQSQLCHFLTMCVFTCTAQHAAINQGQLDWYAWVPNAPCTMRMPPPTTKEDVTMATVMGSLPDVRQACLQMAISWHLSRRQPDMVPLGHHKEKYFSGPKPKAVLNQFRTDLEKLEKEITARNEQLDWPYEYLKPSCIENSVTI
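Hydroperoxide product was detected by ferrous iron/xylenol orange as the 573 to 405 nm absorbance ratio. Arachidonic acid at 40 uM (final) was turned over for 30 min at room temperature by 150 nM human 12hLO, pH 7.0 Hepes buffer, after 15 min compound preincubation.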
Numbers stand for hits; - = inactive; ? = inconclusive; . = no result given; [ ] = remark or other dose. Unless noted, calls follow the shape of the dose curve; as a rule, active = well fitted curve in the direction sought with a large enough effect; inconclusive = small, poorly fitted or top-dose-only effect, or another doubt; inactive = no such curve, though single readings can be large; an effect the other way counts as inactive or inconclusive.

SMILES	IL1B secr inh	DT40 TDP1 CPT	HT1080 IDH1KD tx	HT1080-NT tox	TDP1 cell noCPT	ALOX12 inh
CCCCCC1CCC(C2CCC(C(=O)O)CC2)CC1 (stereo unspecified)	.	.	.	.	.	-
COc1cccc(Nc2n[nH]c(=S)s2)c1	-	-	-	-	-	44.7µM
CCCn1c(/C=C/c2ccccc2)nc2ccccc21	-	?	10µM	10µM	23µM	-
COc1ccc(NC(=O)c2cc3cc(Br)ccc3[nH]2)cc1	.	.	.	.	.	-
CC(C)(O)C#Cc1cccc(-c2nc(C(=O)NCCCN3CCOCC3)cc3c2[C@H](CCO)N(S(=O)C(C)(C)C)C3)c1 (stereo partly specified)	-	-	-	-	-	?
C=CCNc1nc(C2CC2)nc2c1CCN(C(=O)c1cscn1)CC2	.	.	.	.	.	-
CCCCN(C)C(=O)C1CCN(C/C(C)=C/c2ccccc2)CC1	-	-	-	-	-	?
Cc1ccc(COC(=O)c2[nH]c3c(c2C)C(=O)CC(c2ccc(Cl)cc2)C3)cc1 (stereo unspecified)	.	12µM	.	.	9.2µM	-
CC(OC(=O)c1csc(NCc2ccccc2)n1)C(=O)N1CCNC1=O (stereo unspecified)	.	.	.	.	.	-
CC(C(Sc1ccccc1N)c1ccccc1)[N+](=O)[O-] (stereo unspecified)	-85	3.7µM	?	?	3.7µM	?
O=C1CC/C=C\C[C@@H](CC(=O)N(CCO)Cc2ccccc2)C(=O)NCCO1	-	-	-	-	-	-
CCOC(=O)c1cnc2ccc(OC(F)(F)F)cc2c1Nc1ccccc1C(=O)O	.	?	.	.	15µM	-
Cc1sc(NC(=O)C2=COCCO2)nc1-c1ccc(Cl)cc1	-	?	-	-	21µM	-
C[C@@H](NCc1cccc(Cl)c1)c1onc(-c2ccc(F)cc2)c1C(=O)O	.	.	.	.	.	28µM
C=CCC1(C(=O)O)CCCN(Cc2ccc(OC)c(COC)c2)C1 (stereo unspecified)	.	.	.	.	.	-
COc1cccc(C(=O)Nc2ccc3nc(SCC(=O)N4CCc5ccccc54)sc3c2)c1	.	3.3µM	.	.	4.6µM	-
CC(=O)Nc1ccc(C(=O)N/N=C/c2ccccc2OC(=O)c2ccc(Cl)cc2)cc1	-	9.2µM	23µM	?	10µM	-
COC(=O)C(CCSC)NC(=O)Cn1ncc2c(=O)oc3ccccc3c21 (stereo unspecified)	-55	?	-	-	-	-
COc1ccc(NC(=S)NCCc2ccccc2)c(C)c1	-	-	-	-	-	?
CC(=O)Oc1ccc(OC(C)=O)c2c1CC(C)=C(C)C2	-	13µM	-	-	13µM	-
CCC(=O)N1N=C(c2ccc(NS(=O)(=O)c3ccccc3)cc2)CC1c1ccco1 (stereo unspecified)	-	?	-	-	23µM	-
CSCCOC(=O)COc1ccc(/C=N/NC(=O)c2nn(C)cc2Cl)cc1	-69.4	-	-	-	?	-
O=C(NCc1ccc2c(c1)OCO2)C1(S(=O)(=O)c2ccccc2)CC1	-	-	-	-	-	-
Oc1ccc2ccccc2c1-c1sc(Nc2ccccc2)n[n+]1-c1ccc(F)cc1	-	?	-	-	16.4µM	?
CN1CCN(C2=Nc3c(Cl)cc(Cl)c4cccc2c34)CC1	-53	?	-	-	21µM	-
SMILES	IL1B secr inh	DT40 TDP1 CPT	HT1080 IDH1KD tx	HT1080-NT tox	TDP1 cell noCPT	ALOX12 inh
COc1ccc(CNC(=O)N2CCc3nc(Nc4cc(OC)c(OC)c(OC)c4)ncc3C2)cc1	-	?	-	-	?	?
COc1ccc(CNc2ncnc3c2nc2n3CCCC2)cc1	.	?	.	.	-	-
COc1ccc(/C(=N\Nc2ccccc2C(=O)O)c2ccccc2)cc1	-	-	-	-	-	-
O=C(c1ccc2cc[nH]c2c1)N1CCC(C(=O)N2CCCCC2)CC1	.	.	.	.	.	-
COc1ccc(-c2cn3c(n2)sc2cc(C(=O)Nc4ccc(C)c(Cl)c4)ccc23)cc1	.	-	.	.	-	-
N#C/C(=C\c1cn(-c2ccccc2)nc1-c1cccs1)S(=O)(=O)c1ccccc1	.	.	.	.	.	-
O=C(O)CCC(=O)NC(Cc1c[nH]c2ccccc12)C(=O)O (stereo unspecified)	.	.	.	.	.	-
Cc1cccc(CNc2cc(-c3cccc(C#N)c3)ncn2)c1	.	21µM	.	.	4.6µM	?
Cc1ccc(C)c(CSC2=NCCN2C(=O)Cc2ccc([N+](=O)[O-])cc2)c1	?	?	-	?	18µM	-
O=C(CCCN1C(=O)/C(=C/c2cccc(Br)c2)SC1=S)NCCCN1CCOCC1	-96	26µM	?	?	?	?
NC(=O)c1cc[nH]c1C1CCCN(C(=O)CCc2nc3ccccc3s2)C1 (stereo unspecified)	.	.	.	.	.	-
CCOc1ccccc1/C=N/NC(=O)c1cccc(Cl)c1	-	-	-	-	-	-
CCOC(=O)c1c(C)[nH]c2cc(Br)c(OC)cc12	-	-	-	-	-	-
COc1cc(OC)c2c(-c3cccc(-c4ccc(C#N)cc4)c3)cc(=O)oc2c1	-	2.06µM	-	?	4.11µM	?
O=C(O)CCC(=O)N1Cc2ccccc2CC2(CCCCN2Cc2ccc(O)cc2)C1 (stereo unspecified)	.	.	.	.	.	-[6.33 µM]
O=C(c1ccccc1)c1ccc(C(=O)N2CCN(c3ccccc3Cl)CC2)cc1	?	?	-	-[9.24 µM]	?	-
COc1ccc(OC)c(S(=O)(=O)N2CC=C(c3c(C)n(CC(=O)N4CCCC4)c4ccccc34)CC2)c1	.	16.4µM	.	.	18.4µM	-
CCN(c1ccccc1)S(=O)(=O)c1ccc(C(=O)Nc2nnc(-c3ccco3)o2)cc1	-	?	?	?	18.4µM	-
COC(=O)c1cccc(OC(=O)c2ccccc2Cl)c1	.	.	.	.	.	-
CCOC(=O)c1csc(Nc2nc3ccc(F)cc3s2)n1	-	21µM	?	-	9.2µM	-
CCOc1ccc(CCNC(=O)Cn2c(-c3cccs3)cc3ccccc32)cc1OCC	.	?	.	.	?	-
CCOC(=O)C1=C(C)N=c2s/c(=C\c3ccc(OCC(=O)O)cc3)c(=O)n2C1c1ccccc1 (stereo unspecified)	-	-	-	-	-	?
COCCn1nnnc1C(c1cc2cc(OC)ccc2[nH]c1=O)N1CCC(Cc2ccccc2)CC1 (stereo unspecified)	?	14.6µM	-	-	23.1µM	-
Cc1nnc(SCc2cc(=O)[nH]c(/N=C(\N)Nc3ccccc3)n2)s1	-	?	18µM	?	21µM	-
Cc1c(NC(=O)C(=O)/C=C(\O)c2ccc(Cl)cc2)c(=O)n(-c2ccccc2)n1C	-56.4	-	-	-	-	?
Cc1c(CC(=O)NCCCC(=O)O)c(=O)oc2cc3c(cc12)CCC(C)(C)O3	-	?	-	?	?	?
Cc1ccc2sc(/C=C/c3ccc(C#N)cc3)nc2c1	.	.	.	.	.	-
CCOC(=O)/C(C#N)=C/c1ccc(Br)s1	.	.	.	.	.	-
CN(C)CCN(CC1CCCCC1)C(=O)Nc1ccc(F)cc1	.	.	.	.	.	-
Cc1cc(C(=O)Nc2ccc(OCc3ccccc3)cc2)c(C)o1	-60	?	?	?	?	-
